# Results reported in ChEMBL document CHEMBL3988442, “University of Dundee, Small-Polar-MMV Screening Library” (2021).
# For some of these results: Measured potencies and affinities stand elsewhere.
# What was measured:
# Set-up in all cases: scale not given: direction of the effect not stated beside the values
# [1] = molecular target: Protein translocase subunit SecA (Escherichia coli (strain K12)) (UniProt P10408); experiment: Assay to Identify E. coli SecA ATPase Inhibitors; format: functional; conditions: 30 µM
# Protein translocase subunit SecA (Escherichia coli (strain K12)), sequence (P10408 whole entry): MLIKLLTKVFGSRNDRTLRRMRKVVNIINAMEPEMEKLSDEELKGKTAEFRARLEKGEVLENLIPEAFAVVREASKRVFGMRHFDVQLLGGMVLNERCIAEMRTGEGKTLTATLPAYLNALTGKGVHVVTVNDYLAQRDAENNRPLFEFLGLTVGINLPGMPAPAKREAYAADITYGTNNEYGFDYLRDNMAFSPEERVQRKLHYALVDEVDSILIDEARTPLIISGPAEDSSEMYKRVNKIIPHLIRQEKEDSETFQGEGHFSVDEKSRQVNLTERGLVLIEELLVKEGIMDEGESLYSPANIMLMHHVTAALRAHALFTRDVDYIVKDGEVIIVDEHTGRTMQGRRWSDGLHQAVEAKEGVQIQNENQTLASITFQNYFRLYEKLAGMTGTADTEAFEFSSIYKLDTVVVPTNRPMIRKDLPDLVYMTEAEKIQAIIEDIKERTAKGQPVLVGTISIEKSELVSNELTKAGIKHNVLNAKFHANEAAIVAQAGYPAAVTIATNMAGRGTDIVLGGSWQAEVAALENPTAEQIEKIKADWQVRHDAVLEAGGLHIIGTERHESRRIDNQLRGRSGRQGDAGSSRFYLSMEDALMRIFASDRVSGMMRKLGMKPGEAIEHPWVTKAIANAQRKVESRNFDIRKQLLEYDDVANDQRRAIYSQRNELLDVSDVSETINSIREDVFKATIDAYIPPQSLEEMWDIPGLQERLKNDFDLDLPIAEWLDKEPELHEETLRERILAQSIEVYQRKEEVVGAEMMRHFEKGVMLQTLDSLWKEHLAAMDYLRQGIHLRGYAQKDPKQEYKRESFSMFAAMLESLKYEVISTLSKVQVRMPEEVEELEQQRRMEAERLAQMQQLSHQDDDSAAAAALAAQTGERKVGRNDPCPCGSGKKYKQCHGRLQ
# [2] = molecular target: T1, Ubiquitin-activating enzyme e1, putative (Leishmania donovani (strain BPK282A1)) (UniProt E9BSI1); experiment: Leishmania donovani Ubiquitin Activating Enzyme (LdE1); format: functional; conditions: 30 µM
# T1 sequence (whole entry): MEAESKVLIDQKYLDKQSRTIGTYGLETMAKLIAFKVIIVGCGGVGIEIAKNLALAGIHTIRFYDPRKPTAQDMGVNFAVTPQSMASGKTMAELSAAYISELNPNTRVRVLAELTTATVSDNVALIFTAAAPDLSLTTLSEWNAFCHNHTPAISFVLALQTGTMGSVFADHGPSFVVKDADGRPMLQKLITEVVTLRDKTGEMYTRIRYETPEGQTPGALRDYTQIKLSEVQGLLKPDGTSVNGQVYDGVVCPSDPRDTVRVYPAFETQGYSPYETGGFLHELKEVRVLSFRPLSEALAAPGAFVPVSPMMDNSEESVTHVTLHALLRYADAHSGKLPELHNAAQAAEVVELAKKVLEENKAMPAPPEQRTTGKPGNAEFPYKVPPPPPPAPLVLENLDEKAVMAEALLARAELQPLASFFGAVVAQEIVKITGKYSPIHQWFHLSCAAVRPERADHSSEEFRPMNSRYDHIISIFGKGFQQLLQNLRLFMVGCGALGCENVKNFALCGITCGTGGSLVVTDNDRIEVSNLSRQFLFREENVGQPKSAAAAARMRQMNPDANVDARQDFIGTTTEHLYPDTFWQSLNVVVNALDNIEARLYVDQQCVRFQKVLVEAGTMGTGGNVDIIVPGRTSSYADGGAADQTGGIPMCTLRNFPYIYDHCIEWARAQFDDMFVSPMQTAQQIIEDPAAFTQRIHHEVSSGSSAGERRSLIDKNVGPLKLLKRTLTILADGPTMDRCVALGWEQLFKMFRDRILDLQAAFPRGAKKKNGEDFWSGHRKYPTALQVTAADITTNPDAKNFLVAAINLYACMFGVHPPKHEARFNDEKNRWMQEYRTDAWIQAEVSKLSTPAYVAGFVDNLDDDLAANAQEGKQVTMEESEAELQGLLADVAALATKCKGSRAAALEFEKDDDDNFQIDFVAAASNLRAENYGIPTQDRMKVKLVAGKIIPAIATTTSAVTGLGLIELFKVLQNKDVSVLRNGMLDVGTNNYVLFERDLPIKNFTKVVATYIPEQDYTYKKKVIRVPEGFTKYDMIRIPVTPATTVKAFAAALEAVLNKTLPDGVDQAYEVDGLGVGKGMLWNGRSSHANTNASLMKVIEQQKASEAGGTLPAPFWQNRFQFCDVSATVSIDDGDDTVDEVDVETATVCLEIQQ
# [3] = molecular target: AMP-activated protein kinase, AMPK (Homo sapiens) (UniProt P54646+O43741+P54619+Q9UGJ0+Q9Y478+Q13131+Q9UGI9); experiment: AMP-dependent Kinase enzyme assay. An in vitro enzyme assay that detects ADP turnover that is directly proportional to AMPK activity. This uses naive AMPK that is activated during the assay with MK-8722; format: functional; conditions: 30 µM
# [4] = molecular target: Sialic acid-binding Ig-like lectin 9 (Homo sapiens) (UniProt Q9Y336); experiment: Hs-Siglec9 ALPHAscreen SOP 20170721; conditions: 10 µM
# Sialic acid-binding Ig-like lectin 9 (Homo sapiens), sequence (Q9Y336 whole entry): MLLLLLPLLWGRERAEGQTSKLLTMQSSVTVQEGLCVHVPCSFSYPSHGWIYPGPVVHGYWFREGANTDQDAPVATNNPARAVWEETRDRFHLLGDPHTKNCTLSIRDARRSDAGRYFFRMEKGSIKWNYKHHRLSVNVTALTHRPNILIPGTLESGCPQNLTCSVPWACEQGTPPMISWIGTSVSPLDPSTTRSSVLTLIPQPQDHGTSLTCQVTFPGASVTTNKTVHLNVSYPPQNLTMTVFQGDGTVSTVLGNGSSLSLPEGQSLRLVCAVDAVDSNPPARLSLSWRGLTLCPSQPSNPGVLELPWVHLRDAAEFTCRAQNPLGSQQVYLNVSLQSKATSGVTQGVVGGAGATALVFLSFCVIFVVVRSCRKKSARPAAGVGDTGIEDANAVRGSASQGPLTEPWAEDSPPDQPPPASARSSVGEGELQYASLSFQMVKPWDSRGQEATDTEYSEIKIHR
# Trypanosoma cruzi = experiment: Trypanosoma cruzi phosphomannomutase and mannose-1-phosphate guanylyltransferase assay; format: functional; conditions: 10 µM
# [5] = molecular target: T2, Arginase-2, mitochondrial (Homo sapiens) (UniProt P78540); experiment: in vitro enzyme assay to detect the production of urea directly proportional to the activity of Arginase II; format: functional; conditions: 33.3 µM; also: in the data most compounds retested in dose-response had high values
# T2 sequence (whole entry): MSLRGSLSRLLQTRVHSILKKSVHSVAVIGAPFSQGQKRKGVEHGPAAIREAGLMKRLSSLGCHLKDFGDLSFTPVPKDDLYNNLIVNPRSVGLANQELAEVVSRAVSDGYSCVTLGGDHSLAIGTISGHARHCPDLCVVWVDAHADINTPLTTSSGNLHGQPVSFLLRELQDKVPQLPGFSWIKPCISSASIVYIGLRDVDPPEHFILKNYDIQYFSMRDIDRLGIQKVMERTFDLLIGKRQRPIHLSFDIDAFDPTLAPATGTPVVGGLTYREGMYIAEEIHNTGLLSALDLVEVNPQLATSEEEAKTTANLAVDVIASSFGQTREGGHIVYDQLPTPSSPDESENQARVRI
# [6] = molecular target: T3, Proteasome subunit beta (Trypanosoma cruzi) (UniProt O96673); experiment: Trypanosoma cruzi proteasome chymotrypsin-like activity (TcProtChymo) assay.; also: in the data most compounds retested in dose-response had high values; format: functional; conditions: 9.37 µM
# T3 sequence (whole entry): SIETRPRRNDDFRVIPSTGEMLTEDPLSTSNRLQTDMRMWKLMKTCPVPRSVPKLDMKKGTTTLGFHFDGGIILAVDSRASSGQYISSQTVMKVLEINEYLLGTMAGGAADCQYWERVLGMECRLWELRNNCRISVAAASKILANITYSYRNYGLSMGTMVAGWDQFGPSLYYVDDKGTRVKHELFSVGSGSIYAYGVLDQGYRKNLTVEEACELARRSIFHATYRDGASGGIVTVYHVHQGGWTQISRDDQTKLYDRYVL
# Homo sapiens = organism: Homo sapiens; experiment: To identify inhibition of the IFN signalling (Jak-Stat) pathway via expression of an eGFP reporter gene under the control of an IFN-stimulated response element (ISRE) containing MxA promoter.; format: functional; conditions: 30 µM
# [7] = molecular target: T4, Tyrosyl-tRNA synthetase, putative (Trypanosoma cruzi (strain CL Brener)) (UniProt Q4DSP6); experiment: Trypanosoma cruzi tyrosyl tRNA synthetase (TcYRS) _High Tyrosine SOP; format: functional; conditions: 30 µM; also: in the data most compounds retested in dose-response had high values
# T4 sequence (whole entry): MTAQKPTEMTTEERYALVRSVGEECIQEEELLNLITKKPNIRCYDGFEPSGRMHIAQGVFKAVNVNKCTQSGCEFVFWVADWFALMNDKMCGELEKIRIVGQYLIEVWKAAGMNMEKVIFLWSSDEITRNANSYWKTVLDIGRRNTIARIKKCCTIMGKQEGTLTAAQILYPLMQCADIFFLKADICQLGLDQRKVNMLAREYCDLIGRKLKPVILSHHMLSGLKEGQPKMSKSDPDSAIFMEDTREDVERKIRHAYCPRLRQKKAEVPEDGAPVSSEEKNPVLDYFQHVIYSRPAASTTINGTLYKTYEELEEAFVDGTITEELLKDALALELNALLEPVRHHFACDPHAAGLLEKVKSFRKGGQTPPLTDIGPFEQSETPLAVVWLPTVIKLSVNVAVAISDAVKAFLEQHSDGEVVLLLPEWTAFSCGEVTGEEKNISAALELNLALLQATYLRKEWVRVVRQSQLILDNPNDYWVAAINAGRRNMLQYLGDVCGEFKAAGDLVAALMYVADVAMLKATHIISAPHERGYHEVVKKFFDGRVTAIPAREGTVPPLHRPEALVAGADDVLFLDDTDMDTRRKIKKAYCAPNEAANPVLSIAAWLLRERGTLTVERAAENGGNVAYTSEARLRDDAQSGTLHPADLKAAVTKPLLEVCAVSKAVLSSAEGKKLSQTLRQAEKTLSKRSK
# [8] = molecular target: T4, Tyrosyl-tRNA synthetase, putative (Trypanosoma cruzi (strain CL Brener)); experiment: Trypanosoma cruzi tyrosyl tRNA synthetase (TcYRS) SOP; format: functional; conditions: 30 µM
# [9] = molecular target: Chromo domain-containing protein 1 (Saccharomyces cerevisiae (strain ATCC 204508 / S288c) (Baker's yeast)) (UniProt P32657); experiment: ScCHD-1 Enzyme Inhibition Assay; format: functional; conditions: 30 µM; also: in the data most compounds retested in dose-response had high values
# Chromo domain-containing protein 1 (Saccharomyces cerevisiae (strain ATCC 204508 / S288c) (Baker's yeast)), sequence (P32657 whole entry, the tested form may be a part): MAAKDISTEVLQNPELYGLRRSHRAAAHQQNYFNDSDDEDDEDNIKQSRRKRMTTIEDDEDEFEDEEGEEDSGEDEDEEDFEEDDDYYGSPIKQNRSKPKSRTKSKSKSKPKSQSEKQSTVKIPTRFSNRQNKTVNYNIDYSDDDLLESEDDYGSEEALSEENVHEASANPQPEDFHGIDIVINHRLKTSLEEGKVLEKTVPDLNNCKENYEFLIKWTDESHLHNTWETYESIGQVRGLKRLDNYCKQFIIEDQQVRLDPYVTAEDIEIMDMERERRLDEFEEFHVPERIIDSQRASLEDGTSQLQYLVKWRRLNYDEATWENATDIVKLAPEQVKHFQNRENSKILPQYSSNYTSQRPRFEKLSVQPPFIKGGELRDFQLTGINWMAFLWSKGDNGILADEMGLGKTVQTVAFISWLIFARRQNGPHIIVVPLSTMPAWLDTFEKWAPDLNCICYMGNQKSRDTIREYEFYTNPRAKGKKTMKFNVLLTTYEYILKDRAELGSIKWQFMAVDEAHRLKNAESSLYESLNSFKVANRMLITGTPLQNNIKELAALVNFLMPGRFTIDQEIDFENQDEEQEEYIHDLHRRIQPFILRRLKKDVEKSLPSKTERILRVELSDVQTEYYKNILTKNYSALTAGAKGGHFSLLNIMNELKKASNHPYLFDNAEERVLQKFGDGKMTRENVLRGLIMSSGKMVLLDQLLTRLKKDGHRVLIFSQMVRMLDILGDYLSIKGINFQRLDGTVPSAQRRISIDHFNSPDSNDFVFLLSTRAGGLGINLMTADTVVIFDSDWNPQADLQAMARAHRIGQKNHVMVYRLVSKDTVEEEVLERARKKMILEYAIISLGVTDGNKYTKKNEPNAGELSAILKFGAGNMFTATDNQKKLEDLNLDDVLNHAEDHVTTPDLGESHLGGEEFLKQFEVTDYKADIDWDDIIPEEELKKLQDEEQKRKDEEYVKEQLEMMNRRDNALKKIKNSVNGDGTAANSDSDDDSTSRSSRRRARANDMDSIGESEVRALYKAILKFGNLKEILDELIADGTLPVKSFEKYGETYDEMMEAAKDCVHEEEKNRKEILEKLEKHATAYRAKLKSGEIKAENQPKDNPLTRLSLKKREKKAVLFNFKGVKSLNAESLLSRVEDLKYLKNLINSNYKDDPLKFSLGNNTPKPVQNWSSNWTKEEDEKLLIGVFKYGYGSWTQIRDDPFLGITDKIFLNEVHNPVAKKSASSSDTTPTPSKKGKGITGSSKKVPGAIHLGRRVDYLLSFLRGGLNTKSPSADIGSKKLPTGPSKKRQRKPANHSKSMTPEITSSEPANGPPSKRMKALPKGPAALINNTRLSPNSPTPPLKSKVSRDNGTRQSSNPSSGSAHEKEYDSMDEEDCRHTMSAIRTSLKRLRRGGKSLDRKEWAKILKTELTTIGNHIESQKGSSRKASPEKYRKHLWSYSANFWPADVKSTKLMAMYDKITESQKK
SMILES,Percent Effect [1] [%],Percent Effect [2] [%],Percent Effect [3] [%],Percent Effect [4] [%],Percent Effect (Trypanosoma cruzi) [%],Percent Effect [5] [%],Percent Effect [6] [%],Percent Effect (Homo sapiens) [%],Percent Effect [7] [%],Percent Effect [8] [%],Percent Effect [9] [%]
Cc1ccc(-c2cc(N)c(=O)n(CC(=O)NCC3CCCCC3)n2)s1,-3.51,9.46,11.8,-4.16,-6.13,-2.09,12.3,9.89,-6.45,3.9,-4.23
O=C(c1cnc(COc2ccccc2)nc1O)N1CCOCC1,-3.01,4.17,-4.14,-9.54,-1.07,-0.442,8.77,16.1,2.1,2.56,-1.09
Cc1cc(C(=O)N2CC[C@@H]3CN(S(C)(=O)=O)CCO[C@@H]3C2)c(C)o1,-2.68,13.5,1.13,-7.58,-3.62,2.87,25.6,-7.91,4.32,15.4,-2.64
Cc1nc(C2CCCN2CC(=O)NCCc2ccsc2)no1 (stereo not given),-2.17,16.2,-10.4,13.2,5.11,3.51,10.4,-5.59,6.93,18.3,-8.06
O=C(NCC1CCOC1)N1CCN(Cc2ccc3c(c2)CCO3)CC1 (stereo not given),-2.3,15.8,-4.31,-5.79,2.33,-5.4,4.99,-17.4,9.36,23.5,-7.08
O=C(c1ccc[nH]1)N1CCCC(c2cc(C(F)(F)F)[nH]n2)C1 (stereo not given),-5.38,-10.5,1.16,17.4,-4.39,-1.08,-0.0846,35.6,3.45,6.17,-3.1
O=C1CCSCC(C(=O)N2CCN(C3CCCCC3)CC2)N1 (stereo not given),-2.82,0,-2.68,-4.3,0.979,3.64,2.48,-1.47,5.38,12.5,-0.805
O=C1CC[C@H]2CN(Cc3ccc(Cl)s3)CC[C@H]2N1CCc1c[nH]cn1,-2.35,5.48,2.32,10.8,4.37,-1.6,11.9,34.2,3.12,8.64,-0.239
CN(C)C(=O)C1CN(Cc2ccccc2)CCN(S(C)(=O)=O)C1 (stereo not given),-5.51,17.6,8.68,7.06,4.35,-3.02,3.12,11.2,2.15,9.09,-19.2
CC(C)N1CCC(CNCc2c[nH]nc2C(C)(C)C)C1 (stereo not given),-2.43,29.7,-3.65,-3.23,5.19,-14.4,17.1,22,9.36,23.5,-10.6
O=C1CC(c2cccc(O)c2)c2c(c(C(=O)O)cn2-c2ccccc2)N1 (stereo not given),-3.46,1.33,-385,1.46,-3.34,-5.81,14.6,7.35,0,-5.13,-11.7
Cc1nc(C)n(CC2CCCN(CCC(=O)N3CCCCC3)C2)n1 (stereo not given),-1.52,-2.6,7.57,-4.47,-4.21,5.26,-0.566,20.7,0,0,4.58
CS(=O)(=O)c1ccc(NC(=O)N2CCc3sccc3C2)cn1,-2.17,10.8,4.69,-4.04,-3.71,1.67,18.3,63.4,5.94,11,13.6
CN(CCCc1cnn(C)c1)C(=O)C1CCOC1 (stereo not given),-4.14,2.74,3.21,1.94,-6.46,-1.36,13.1,10.7,3.23,2.5,-1.18
O=C(Cc1ccccc1F)N1CCN(C(=O)c2cccc(F)c2)CC1,0.735,7.89,-4.8,-9.01,-7.69,3.55,18.9,13.3,0,-59.7,27.2
COCCc1noc(CNCC2CCCN2c2cccnn2)n1 (stereo not given),-4.29,18.2,-3.94,-5.52,4.41,-5.68,20.8,2.37,10.5,32.9,-23.1
COc1cccc2c1OCC(NC(=O)NC1CCN(C3CC3)CC1)C2 (stereo not given),-3.95,0,4.77,0.911,4.77,0,10.6,3.27,6.38,7.79,-0.292
O=C(NCCCc1ccncc1)C1CCCN(Cc2ccco2)C1 (stereo not given),-4.69,5.33,3.79,-5.72,-10.8,1.04,17.6,29.8,-1.64,6.17,-7.2
c1ccc(N2CCOC3(CCCN(c4nncs4)C3)C2)nc1 (stereo not given),-3.17,7.79,3.64,2.14,-1.28,3.23,14.4,-6.63,3.17,8.97,-7.1
COc1nc(C)cc(C)c1CNC(=O)N(C)Cc1cnn(C)c1,-2.85,10.8,-7.89,7.05,2.32,-2.4,6.28,4.87,3.96,15.8,-6.86
